Assay results from PubChem BioAssay (NCATS).
Inconclusive results are not listed. Active and inactive are the calls of the source. Unless noted, calls come from the whole dose curve; as a rule, active = well fitted curve in either direction with a large enough effect (not every such curve was filed as active); inconclusive = small, poorly fitted or top-dose-only effect, or another doubt; inactive = flat fitted curve, though single readings scatter.

Legend:
[1] = molecular target: Lysosomal acid glucosylceramidase (Homo sapiens) (UniProt P04062); experiment: Glucocerebrosidase-p2 (AID 348; in the data active = potency below about 10 µM; note: potency is the fitted concentration of half-maximal effect); conditions: purified GBA, blue fluorogenic substrate, 40 min
How it was run: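 Normal human glucocerebrosidase (0.2 nM) with blue fluorogenic substrate (80 uM final) in citrate/phosphate pH 5.9 with 10mM sodium taurocholate, 0.01% tween-20; 40 min RT, NaOH/glycine stop; fluorescence Ex 365/Em 440; AC50 from a titration from 0.6 nM upwards.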

[2] = AP1 Signaling Pathway (AID 357); conditions: ME-180 AP-1-bla reporter, EGF-induced, beta-lactamase ratio, 5 h; at 7.69 µM (top of the series) unless noted;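 note: ME-180 reporter cells stimulated with EGF at its EC50 level; % is set by controls: 0 for no effect and ±100 for the full control effect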
How it was run: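 A ratiometric CCF4 readout (405 nm excitation; 460 and 530 nm emission) quantified AP-1-driven beta-lactamase in ME-180 cells after 5 h with compound and EC50 EGF; AC50 values were derived for activators and inhibitors.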

[3] = molecular target: Glucocorticoid receptor (Homo sapiens) (UniProt P04150); experiment: GR-GFP Redistribution (AID 450;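 active = compounds whose dose series gives a full or clear partial fitted curve of increased nuclear translocation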; note: potency is the fitted concentration of half-maximal effect); conditions: U2OS GR-GFP nuclear translocation, laser cytometry, 2 h
[4] = molecular target: Glucocorticoid receptor (Homo sapiens) (UniProt P04150); experiment: GR-EFC Redistribution (AID 451; calls by dose curve; note: potency is the fitted concentration of half-maximal effect); conditions: CHO-K1 GR-EFC translocation, beta-gal luminescence, 2 h
How it was run: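 Translocation of GR-ED fusion to nuclear EA restores b-gal, read by luminescence after 1 h room-temperature detection. Engineered CHO-K1 biosensor cells, 1,000/well, exposed 2 h at 37 C to titrations up to 46 uM final.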

[5] = molecular target: Mitogen-activated protein kinase 10 (Mus musculus) (UniProt Q61831); experiment: JNK3 AlphaScreen Assay (AID 530); conditions: JNK3 lysate, c-Jun phosphorylation; series mostly up to 57.1 µM;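 note: kinase came from lysate of stimulated human HepG2 cells; signal reports phosphorylation of biotinylated GST-cJun 1-79 at Ser73 with 10 µM ATP; % is set by controls: 0 for no effect and ±100 for the full control effect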
How it was run: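 qHTS titrations with 15 min compound pre-incubation before adding ATP (10 uM final). Read-out: AlphaScreen of Ser73-phosphorylated biotin-GST-cJun using HepG2 lysate JNK3 activated by IL-1β and TNFα.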

[6] = molecular target: 3',5'-cyclic-AMP phosphodiesterase 4B (Homo sapiens) (UniProt Q07343); experiment: qHTS Assay for Inhibitors of PDE-IV (AID 607; active = well fitted activation curve with a large enough effect in the main read-out, with a control signal flat, not every such curve was filed as active; note: % of control where 0% means no effect); conditions: HEK293 ACTOne CNG channel cells, membrane potential fluorescence; series mostly up to 22.9 µM
How it was run: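 Live HEK293 cells with a modified cyclic nucleotide-gated (CNG) channel report intracellular cAMP via membrane-potential dye fluorescence (ex 535/em 590 nm). Endogenous PDE-IV was targeted. Compounds were tested at up to 22.9 uM final; RO 20-1724 100 uM served as control.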

[7] = Stat Signaling Pathway (AID 446); conditions: ME-180 (cervical carcinoma) SIE beta-lactamase reporter, IL-6 stimulated, 5 h; at 7.69 µM (top of the series) unless noted;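 note: ME-180 cervical cancer cells given 40 pM IL-6 alongside compound; SIE-controlled beta-lactamase reporter measured as 460/530 nm FRET emission ratio; % is set by controls: 0 for no effect and ±100 for the full control effect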
How it was run: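 Overnight-plated ME-180 cells bearing a STAT Inducible Element beta-lactamase reporter; 5 h co-exposure to compound and 40 pM IL-6; values normalized to 300 pM IL-6 and 125 nM JAK inhibitor controls.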

[8] = molecular target: Cytochrome P450 2C9 (Homo sapiens) (UniProt P11712); experiment: qHTS Assay for Inhibitors and Substrates of Cytochrome P450 2C9 (AID 883; active = well fitted inhibition curve with a large enough effect; note: % is set by controls: 0 for no effect and ±100 for the full control effect; nearly all actives have a fitted effect of over 60% in size); conditions: recombinant CYP2C9, luciferin-H luminescence, 60 min; series mostly up to 57.1 µM
How it was run: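 Turnover of Luciferin-H (100uM, KM) by 10nM human CYP2C9 was measured over 60 min at 37C with NADPH regeneration; inhibitors and some substrates reduce luminescence. Data normalized to sulphaphenazole 57uM.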

[9] = molecular target: Cytochrome P450 2D6 (Homo sapiens) (UniProt P10635); experiment: qHTS Assay for Inhibitors and Substrates of Cytochrome P450 2D6 (AID 891; active = well fitted inhibition curve with a large enough effect;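 note: luciferin methyl ether substrate demethylated by CYP2D6 with NADPH regeneration; % is set by controls: 0 for no effect and ±100 for the full control effect; nearly all actives have a fitted effect of over 60% in size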); conditions: recombinant CYP2D6, luciferin-ME EGE luminescence; series mostly up to 11.4 µM
How it was run: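 Luminescent read-out of luciferin formed by 5 nM human CYP2D6 demethylating 30 uM Luciferin-ME EGE (Km level) over 60 min at room temperature after NADPH regeneration addition. Data normalized to full inhibition by 1.43 uM quinidine.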

[10] = molecular target: Cytochrome P450 2C19 (Homo sapiens) (UniProt P33261); experiment: qHTS Assay for Inhibitors and Substrates of Cytochrome P450 2C19 (AID 899; active = well fitted inhibition curve with a large enough effect; note: % is set by controls: 0 for no effect and ±100 for the full control effect; nearly all actives have a fitted effect of over 60% in size); conditions: recombinant CYP2C19, luciferin-H EGE luminescence; series mostly up to 11.4 µM
How it was run: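 Reactions contain 5nM enzyme, 10uM Luciferin-H EGE (KM) and 50mM KPO4; compound preincubates 10 min at 37C, NADPH regeneration starts turnover for 60 min. Luminescence after detection reagent gives activity.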

[11] = NFAT Signaling Pathway (AID 444); conditions: Jurkat NFAT-bla M1, carbachol, beta-lactamase ratio, 5 h; at 7.69 µM (top of the series) unless noted;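 note: carbachol stimulus at about its EC50 of 1 µM final; % is set by controls: 0 for no effect and ±100 for the full control effect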
How it was run: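 Read-out: CCF4 FRET ratio (460 nm/530 nm) after 1 h RT dye loading, used for %activity and AC50 from titration series. Cells: Jurkat NFAT-β-lactamase/M1 line, treated with compound plus 1 uM carbachol for 5 h, 37 °C.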

[12] = molecular target: Cytochrome P450 1A2 (Homo sapiens) (UniProt P05177); experiment: p450-cyp1a2 (AID 410; calls by dose curve;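 note: -100% = full effect of reference inhibitor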); conditions: recombinant CYP1A2, luciferin-ME demethylation, luminescence; series mostly up to 11.4 µM
How it was run: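 Luminescent demethylation readout: Luciferin-ME (100uM, equal to Km) turned over by 20nM CYP1A2 for 60 min at room temperature after NADPH regeneration addition, following 10 min compound preincubation. Normalization used 57 uM furafylline as full inhibition.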

Sequence of Lysosomal acid glucosylceramidase (Homo sapiens) (P04062 whole entry, looked up): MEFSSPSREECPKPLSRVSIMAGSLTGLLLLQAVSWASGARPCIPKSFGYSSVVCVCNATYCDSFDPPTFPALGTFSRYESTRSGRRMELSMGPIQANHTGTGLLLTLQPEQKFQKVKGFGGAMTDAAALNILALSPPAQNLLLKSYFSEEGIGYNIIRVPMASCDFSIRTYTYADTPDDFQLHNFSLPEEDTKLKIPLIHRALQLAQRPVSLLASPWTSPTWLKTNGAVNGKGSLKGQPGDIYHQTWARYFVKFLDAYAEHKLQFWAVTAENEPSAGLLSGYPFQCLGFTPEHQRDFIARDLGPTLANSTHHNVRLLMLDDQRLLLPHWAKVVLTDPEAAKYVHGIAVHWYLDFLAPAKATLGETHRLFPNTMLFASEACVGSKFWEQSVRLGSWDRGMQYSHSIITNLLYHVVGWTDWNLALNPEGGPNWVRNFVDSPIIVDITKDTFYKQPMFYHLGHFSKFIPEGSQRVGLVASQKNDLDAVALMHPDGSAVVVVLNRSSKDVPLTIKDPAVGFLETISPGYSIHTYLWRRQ
Sequence of Glucocorticoid receptor (Homo sapiens) (P04150 whole entry, looked up, the tested form may be a part): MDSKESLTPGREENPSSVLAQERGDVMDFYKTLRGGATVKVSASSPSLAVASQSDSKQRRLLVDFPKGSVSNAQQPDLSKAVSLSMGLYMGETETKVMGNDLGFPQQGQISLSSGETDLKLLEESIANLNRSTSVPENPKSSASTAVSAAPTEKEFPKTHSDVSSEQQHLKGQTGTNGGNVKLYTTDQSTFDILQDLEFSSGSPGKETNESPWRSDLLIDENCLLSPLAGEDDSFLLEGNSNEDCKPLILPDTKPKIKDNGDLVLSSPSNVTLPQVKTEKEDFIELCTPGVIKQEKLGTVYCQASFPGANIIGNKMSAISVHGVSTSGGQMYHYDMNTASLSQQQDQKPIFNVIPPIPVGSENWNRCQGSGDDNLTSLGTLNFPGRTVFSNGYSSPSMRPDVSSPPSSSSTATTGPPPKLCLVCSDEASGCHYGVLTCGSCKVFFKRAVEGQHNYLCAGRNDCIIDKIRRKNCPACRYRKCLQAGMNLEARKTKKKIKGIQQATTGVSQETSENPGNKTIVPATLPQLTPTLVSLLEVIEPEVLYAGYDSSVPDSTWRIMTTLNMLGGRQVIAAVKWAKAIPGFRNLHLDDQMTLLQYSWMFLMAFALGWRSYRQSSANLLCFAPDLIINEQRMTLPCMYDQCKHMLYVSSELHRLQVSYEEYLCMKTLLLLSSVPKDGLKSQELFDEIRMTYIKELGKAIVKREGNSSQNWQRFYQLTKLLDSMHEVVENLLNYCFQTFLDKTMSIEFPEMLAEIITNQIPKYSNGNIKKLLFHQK
Sequence of 3',5'-cyclic-AMP phosphodiesterase 4B (Homo sapiens) (Q07343 whole entry, looked up): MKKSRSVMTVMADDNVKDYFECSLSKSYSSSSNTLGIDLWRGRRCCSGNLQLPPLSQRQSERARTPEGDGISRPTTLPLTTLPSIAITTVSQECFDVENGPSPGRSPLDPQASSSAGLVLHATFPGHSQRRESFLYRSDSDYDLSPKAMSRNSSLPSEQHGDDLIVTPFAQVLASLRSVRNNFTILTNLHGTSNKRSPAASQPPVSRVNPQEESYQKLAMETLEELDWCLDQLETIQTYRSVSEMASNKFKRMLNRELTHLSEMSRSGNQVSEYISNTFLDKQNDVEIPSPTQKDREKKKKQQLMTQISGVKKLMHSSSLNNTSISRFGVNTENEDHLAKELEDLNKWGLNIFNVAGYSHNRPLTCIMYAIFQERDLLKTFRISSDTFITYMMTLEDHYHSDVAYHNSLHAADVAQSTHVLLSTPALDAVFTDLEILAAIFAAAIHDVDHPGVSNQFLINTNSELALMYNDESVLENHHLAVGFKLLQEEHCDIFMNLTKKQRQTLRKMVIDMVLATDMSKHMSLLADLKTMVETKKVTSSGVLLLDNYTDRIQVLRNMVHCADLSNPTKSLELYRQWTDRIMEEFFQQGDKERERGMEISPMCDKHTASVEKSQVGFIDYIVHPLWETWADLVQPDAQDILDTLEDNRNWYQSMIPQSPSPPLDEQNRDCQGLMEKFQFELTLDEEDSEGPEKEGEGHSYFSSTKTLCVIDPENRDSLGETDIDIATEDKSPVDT
Sequence of Cytochrome P450 2D6 (Homo sapiens) (P10635 whole entry, looked up): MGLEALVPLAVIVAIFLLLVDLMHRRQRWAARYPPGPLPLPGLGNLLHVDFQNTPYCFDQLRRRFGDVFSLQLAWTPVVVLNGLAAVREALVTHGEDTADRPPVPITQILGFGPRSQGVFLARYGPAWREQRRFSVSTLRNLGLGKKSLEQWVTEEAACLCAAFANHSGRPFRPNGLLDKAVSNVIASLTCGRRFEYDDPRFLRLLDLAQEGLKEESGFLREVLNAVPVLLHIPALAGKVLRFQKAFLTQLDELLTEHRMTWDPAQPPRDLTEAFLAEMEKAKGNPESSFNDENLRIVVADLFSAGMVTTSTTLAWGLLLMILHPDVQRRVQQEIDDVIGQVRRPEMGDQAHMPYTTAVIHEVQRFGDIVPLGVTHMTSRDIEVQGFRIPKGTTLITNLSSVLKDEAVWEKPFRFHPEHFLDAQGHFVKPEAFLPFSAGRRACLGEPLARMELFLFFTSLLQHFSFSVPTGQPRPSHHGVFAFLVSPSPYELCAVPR
Sequence of Cytochrome P450 2C19 (Homo sapiens) (P33261 whole entry, looked up): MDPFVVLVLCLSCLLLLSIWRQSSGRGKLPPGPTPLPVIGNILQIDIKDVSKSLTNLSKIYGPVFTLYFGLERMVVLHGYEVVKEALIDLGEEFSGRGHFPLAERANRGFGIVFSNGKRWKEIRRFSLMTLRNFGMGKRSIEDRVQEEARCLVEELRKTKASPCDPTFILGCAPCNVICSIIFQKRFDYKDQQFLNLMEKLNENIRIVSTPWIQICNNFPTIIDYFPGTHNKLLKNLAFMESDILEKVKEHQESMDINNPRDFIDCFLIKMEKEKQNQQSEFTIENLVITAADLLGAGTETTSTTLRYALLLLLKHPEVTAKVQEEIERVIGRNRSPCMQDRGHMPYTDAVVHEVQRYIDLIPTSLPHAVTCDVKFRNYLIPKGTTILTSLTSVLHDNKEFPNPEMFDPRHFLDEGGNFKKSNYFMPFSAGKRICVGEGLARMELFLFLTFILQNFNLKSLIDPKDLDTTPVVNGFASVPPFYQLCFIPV
Sequence of Cytochrome P450 1A2 (Homo sapiens) (P05177 whole entry, looked up): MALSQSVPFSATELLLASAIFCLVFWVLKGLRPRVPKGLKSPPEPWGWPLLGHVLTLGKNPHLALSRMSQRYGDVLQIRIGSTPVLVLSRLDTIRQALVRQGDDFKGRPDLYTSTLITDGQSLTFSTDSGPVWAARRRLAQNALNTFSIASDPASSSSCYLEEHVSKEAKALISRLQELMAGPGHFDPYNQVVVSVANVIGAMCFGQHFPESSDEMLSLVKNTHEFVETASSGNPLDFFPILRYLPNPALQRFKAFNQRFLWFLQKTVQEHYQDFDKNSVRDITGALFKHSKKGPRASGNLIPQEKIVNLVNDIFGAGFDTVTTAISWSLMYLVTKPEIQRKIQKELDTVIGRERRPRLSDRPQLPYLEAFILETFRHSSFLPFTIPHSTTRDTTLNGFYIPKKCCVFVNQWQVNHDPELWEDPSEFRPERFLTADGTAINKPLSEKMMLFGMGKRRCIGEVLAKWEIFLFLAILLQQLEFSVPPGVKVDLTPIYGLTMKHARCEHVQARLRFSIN
Sequence of Cytochrome P450 2C9 (Homo sapiens) (P11712 whole entry, looked up): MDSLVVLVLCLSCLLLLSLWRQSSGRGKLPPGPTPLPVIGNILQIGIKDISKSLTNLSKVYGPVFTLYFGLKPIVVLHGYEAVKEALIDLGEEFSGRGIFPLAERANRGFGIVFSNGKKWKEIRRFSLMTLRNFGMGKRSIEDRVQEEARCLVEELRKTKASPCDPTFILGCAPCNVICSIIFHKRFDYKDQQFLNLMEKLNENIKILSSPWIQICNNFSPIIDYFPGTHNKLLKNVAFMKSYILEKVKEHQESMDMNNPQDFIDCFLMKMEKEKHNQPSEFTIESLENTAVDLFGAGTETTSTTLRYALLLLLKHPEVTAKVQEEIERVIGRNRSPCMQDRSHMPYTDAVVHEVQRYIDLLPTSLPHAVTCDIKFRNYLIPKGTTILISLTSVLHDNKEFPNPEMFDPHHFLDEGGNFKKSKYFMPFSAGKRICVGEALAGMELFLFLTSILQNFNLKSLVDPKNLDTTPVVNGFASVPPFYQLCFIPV

NC(N)=NCCN=C(N)N
inactive: Potency [1] > 11.4 µM | activity change, negative = inhibition [2] 1.56% | Potency [3] > 46 µM | Potency [4] > 9.22 µM | activity change, negative = inhibition [5] 1.78% [at 11.4 µM] | outcome [6]

CN[C@H]1[C@H](C)O[C@@H](O[C@@H]2C/C=C(/C)C/C(C)=C\C=C/CC[C@@H](C)CNC(=O)/C=C\C=C/[C@H]2C)C[C@@H]1O
inactive: Potency [1] > 11.4 µM | activity change, negative = inhibition [2] -6.3% | activity, negative = inhibition [7] -1.24% | Potency [3] > 46 µM | Potency [4] > 9.22 µM | activity change, negative = inhibition [5] 1.47% [at 11.4 µM] | activity change, negative = inhibition [8] -5.72% [at 11.4 µM] | Potency [9] | Potency [10]

COC(=O)c1c(C)ccc2c(O)c3c(cc12)C(=O)c1c2c(cc(O)c1C3=O)[C@@]1(C)O[C@@](C)(O2)[C@@H](O)[C@H](N(C)C)[C@H]1O
inactive: Potency [1] > 11.4 µM | activity change, negative = inhibition [11] -7.69% | activity, negative = inhibition [7] 10.6% | Potency [3] > 46 µM | Potency [4] > 9.22 µM | activity change, negative = inhibition [5] -7.99% [at 11.4 µM] | outcome [6]

O=C(O)[C@@H]1[C@H](C(=O)O)[C@]2(Cl)C(Cl)=C(Cl)[C@@]1(Cl)C2(Cl)Cl
inactive: Potency [1] > 11.4 µM | Potency [12] | activity change, negative = inhibition [11] 11.1% | activity, negative = inhibition [7] 3.47% | Potency [3] > 46 µM | Potency [4] > 9.22 µM | activity change, negative = inhibition [5] 0.126% [at 11.4 µM] | outcome [6]
